Consider 37 molecules from PubChem BioAssay AID741 (SRMLSC, 2007).

A short description of the assay: MRP-overexpressing cell chemosensitization – dose response (AID 741). As to conditions: MRP-overexpressing cells, viability with/without cytotoxic drug; slope difference: measured here: slope difference tox minus reversal, stronger effect = higher value; toxicity enhancement factor: stronger effect = higher value; viability: measured here: viability series, compound alone, at 10 µM, stronger effect = lower value.

Inconclusive results are not listed. Calls of active or inactive are those of the source. Cut-off read from the data, not from the text of the source: active = toxicity enhancement factor above about 0.054; inconclusive = between about 0.00067 and that limit; inactive = weaker than that.

The viability is a read-out of living cells in per cent, often relative to untreated cells. As to `c1ccc(-c2nc(N3CCOCC3)c3ccccc3n2)nc1`, the slope difference was -2.79, the toxicity enhancement factor is -0.0278 (inactive) and the viability was 87%.

With `CC(C)Cc1ccc(C(C)C(=O)O)cc1` (stereo unspecified), the slope difference was -0.62, the toxicity enhancement factor was -0.0059 (inactive) and the viability stood at 93.7%.

With `O=C(O)c1ccc(-n2nnnc2SCc2ccccc2)cc1`, the slope difference was -0.76, the toxicity enhancement factor was -0.0082 (inactive) and the viability was 88.7%.

With `O=C(CSc1nnc(CN2CCOCC2)n1-c1ccc(Cl)cc1)Nc1cc(Cl)ccc1O`, the slope difference turned out to be 2.56, the toxicity enhancement factor was 0.0702 (active) and the viability turned out to be 67.3%.

Turning to `CC(C(=O)O)c1cccc(C(=O)c2ccccc2)c1` (stereo unspecified), the slope difference is -1.03, the toxicity enhancement factor was -0.0105 (inactive) and the viability was 92.4%.

For the molecule `CC(C(=O)O)c1ccc(N2Cc3ccccc3C2=O)cc1` (stereo unspecified), the slope difference was -0.182, the toxicity enhancement factor was -0.0019 (inactive) and the viability was 98.6%.

`COc1cc(/C=C/C(=O)CC(=O)/C=C/c2ccc(O)c(OC)c2)ccc1O`: the slope difference was -2.01, the toxicity enhancement factor was -0.0391 (inactive) and the viability was 24.1%.

For `COCC(C)OC(=O)C(C#N)c1nc2ccccc2nc1N1CCN(Cc2ccccc2)CC1` (stereo unspecified), the slope difference is -0.109, the toxicity enhancement factor was -0.0013 (inactive) and the viability was found to be 89.3%.

As for `CC1(C)CC(=O)C2=C(C1)N(c1cccc(O)c1)C1=C(C2)C(=O)CC(C)(C)C1`, the slope difference was 3.34, the toxicity enhancement factor is 0.0743 (active) and the viability amounted to 87.2%.

For `O=c1[nH]c2ccc(Br)cc2c(-c2ccccc2)c1N1CCOCC1`, the slope difference stood at 2.74, the toxicity enhancement factor was 0.0679 (active) and the viability was determined as 74.8%.

With `Cc1nc(C)c(C)nc1C`, the slope difference was -0.412, the toxicity enhancement factor was -0.004 (inactive) and the viability worked out at 98.8%.

`Cn1c(=O)c2c(nc(NC3CCCCC3)n2CC(O)COc2ccccc2)n(C)c1=O` (stereo unspecified): the slope difference was -0.557, the toxicity enhancement factor is -0.0085 (inactive) and the viability was 68.8%.

Regarding `CCCNS(=O)(=O)c1ccc(NC(=O)c2ccccn2)cc1`, the slope difference was -0.0969, the toxicity enhancement factor is -0.001 (inactive) and the viability stood at 99.5%.

As for `CC1=NN(C(N)=S)C(=O)C1N=Nc1ccccc1C` (stereo unspecified), the slope difference is -0.556, the toxicity enhancement factor was -0.0057 (inactive) and the viability worked out at 92.1%.

Turning to `COc1ccc(N2C(=O)C(Cl)=C(N3CCCC3)C2=O)cc1`, the slope difference is -0.145, the toxicity enhancement factor is -0.0016 (inactive) and the viability came out at 91.8%.

Take `CSc1nnc(-c2cc3ccccc3cc2O)n1C`: the slope difference was -0.153, the toxicity enhancement factor was -0.0016 (inactive) and the viability turned out to be 101%.

Consider `CC(=O)Oc1cccc2c1C(=O)c1c(OC(C)=O)cc(C(=O)O)cc1C2=O`, for which the slope difference is -1.12, the toxicity enhancement factor is -0.0114 (inactive) and the viability turned out to be 89.5%.

Turning to `COC(=O)Nc1ccc(S(=O)(=O)N2c3ccccc3CCC2C)cc1` (stereo unspecified), the slope difference was -2.95, the toxicity enhancement factor is -0.0581 (inactive) and the viability came out at 20.1%.

On to `Cn1ccnc1-c1nc2ccccc2[nH]c1=O`, for which the slope difference was -0.138, the toxicity enhancement factor was -0.0015 (inactive) and the viability stood at 92.3%.

Regarding `O=C1Nc2cc(C(=O)N3CCN(Cc4ccccc4)CC3)ccc2SC1N1CCOCC1` (stereo unspecified), the slope difference is -0.0531, the toxicity enhancement factor was -0.0007 (inactive) and the viability turned out to be 83.2%.

Regarding `O=C1CCCC2=C1C(c1cccs1)n1nc(SCc3ccccc3F)nc1N2` (stereo unspecified), the slope difference was 2.51, the toxicity enhancement factor was 0.0631 (active) and the viability was determined as 69.6%.

Consider `Cc1cccc2cc(CN(Cc3nnnn3Cc3ccco3)C3CCCC3)c3nnnn3c12`, for which the slope difference is -1.43, the toxicity enhancement factor is -0.027 (inactive) and the viability was found to be 51.1%.

`CC1(C)CC(=O)C2=C(C1)N(c1ccccc1)C(N)=C(C#N)C2c1cccnc1` (stereo unspecified): the slope difference came to 2.68, the toxicity enhancement factor is 0.105 (active) and the viability worked out at 60%.

As for `c1ccc2c(c1)nc1n2CN(Cc2ccc3c(c2)OCO3)CN1`, the slope difference is -0.301, the toxicity enhancement factor was -0.0032 (inactive) and the viability was 85.8%.

Regarding `Cc1ccc(/C=N/Nc2nc(Cl)c(Cl)cc2Cl)s1`, the slope difference was -0.0549, the toxicity enhancement factor is -0.0006 (inactive) and the viability was 99.8%.

As to `CCN(CC)C(=O)CSc1nc2c(sc(=S)n2-c2ccccc2)c(=O)n1Cc1ccco1`, the slope difference was determined as 3.95, the toxicity enhancement factor is 0.0846 (active) and the viability stood at 87.8%.

On to `Cc1cc(C)cc(OCc2nnc(SCC(=O)c3ccc(Br)cc3)o2)c1`, for which the slope difference was -0.893, the toxicity enhancement factor was -0.0094 (inactive) and the viability came out at 92.3%.

Take `CCCCC1C(=O)N(c2ccccc2)N(c2ccccc2)C1=O`: the slope difference is -0.496, the toxicity enhancement factor is -0.0047 (inactive) and the viability came to 101%.

Turning to `CCCCNc1c2c3c(cccc3n(C)c1=O)C(=O)c1ccccc1-2`, the slope difference was -4.84, the toxicity enhancement factor was -0.0634 (inactive) and the viability was determined as 32.4%.

In the case of `c1ccc2c(N3CCOCC3)nc(-c3ccncc3)nc2c1`, the slope difference was -1.84, the toxicity enhancement factor was -0.0239 (inactive) and the viability is 66.1%.

As to `CC(=O)Nc1ccc(S(=O)(=O)NCCC(=O)NCCc2ccc(F)cc2)cc1`, the slope difference amounted to 0.0009, the toxicity enhancement factor is 0 (inactive) and the viability stood at 87.3%.

As for `CCOC(=O)Nc1ccc(S(=O)(=O)Nc2nccc(C)n2)cc1`, the slope difference was -0.237, the toxicity enhancement factor is -0.0025 (inactive) and the viability worked out at 97.4%.

For `Cc1cccc(OCc2nnc(SCC(=O)c3ccccc3)o2)c1`, the slope difference was -0.739, the toxicity enhancement factor is -0.007 (inactive) and the viability amounted to 97.4%.

Take `CCc1nc(SCC(=O)Nc2c(C)nn(C)c2C)c2cnn(-c3ccccc3)c2n1`: the slope difference was -0.333, the toxicity enhancement factor is -0.0042 (inactive) and the viability was 79.1%.

Regarding `CCN(C(=O)c1cn(C)c(=O)c2cc(OC)c(OC)cc12)c1cc(OC)ccc1OC`, the slope difference was 4.18, the toxicity enhancement factor was 0.129 (active) and the viability came to 77.9%.

As to `Cc1ccc(Cl)c(Nc2ccccc2C(=O)O)c1Cl`, the slope difference is -0.97, the toxicity enhancement factor was -0.0098 (inactive) and the viability was found to be 92.5%.

With `O=C(O)Cc1ccc(-c2ccccc2)cc1`, the slope difference is -0.343, the toxicity enhancement factor was -0.0033 (inactive) and the viability was found to be 99.6%.
